Test results from the supplement of paper PMC6555819.

How the values were obtained:
Test in all cases: PBM binding z-score (relative to random genomic background probes); higher = stronger binding; sequences stand for … in GC…GCGATTGACAGCGTAGAATGAAGG
[1] = tested on: RARb homodimer (NR concentration 270 nM)
Method in brief: (§1)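 Custom Agilent 4×180K protein-binding microarrays carried double-stranded probes, each with a 34-nt variable region. These regions held direct-repeat seeds, single-nucleotide variants, half-site ablations and random human genomic background sequences. Ligand-free nuclear receptor dimers were incubated on the arrays for 1 h, antibodies against each partner (one per run) detected binding, and scanned fluorescence was regression-normalized. Binding z-scores take the random background probes as reference.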

[2] = tested on: RARg:RXRa (NR concentration 270 nM, RXRa partner concentration 90 nM)
Method in brief: as §1

[3] = tested on: RARg homodimer (NR concentration 270 nM)
Method in brief: as §1

[4] = tested on: RXRa DBDmut IVT, anti-RXR (DBD mutation: RXRa K156A/R161A, NR concentration 90 nM)
Method in brief: as §1

[5] = tested on: RXRa homodimer (NR concentration 180 nM)
Method in brief: as §1

[6] = tested on: THRa:RXRa (NR concentration 90 nM, RXRa partner concentration 90 nM)
Method in brief: as §1

[7] = tested on: THRa homodimer (NR concentration 90 nM)
Method in brief: as §1

[8] = tested on: VDR homodimer (NR concentration 270 nM)
Method in brief: as §1

Sequence	PBM binding z-score [1]	PBM binding z-score [2]	PBM binding z-score [3]	PBM binding z-score [4]	PBM binding z-score [5]	PBM binding z-score [6]	PBM binding z-score [7]	PBM binding z-score [8]
CAAACTAGGTGACGAAAGGTCAAAGTCGAATGAC	4.9	6.2	6.26	1.41	7.46	4.22	1.33	2.22
GCTGTTAGGTCAACTGATGGTCAGCTAAAGCTCG	3.65	5.62	5.67	2.11	3.51	3.62	2.59	0.277
ATCTCTAGGTAAGACTCGGTTCAGTGAAGAACGC	0.578	0.12	0.211	0.708	0.162	0.549	0.875	2.06
CTACCAAGGTGAACAATGTCGTTGATTACTATTC	1.24	0.711	0.812	0.62	0.563	2.04	1.01	0.118
CCTTACGGGTCACTGACAGGTTAGAGCATTTGGA	3.12	5.7	4.77	1.55	5.51	2.68	0.0773	0.83
CATACAGGGGCAGCTAGGCCAGAGTAGGGACGGC	0.473	0.498	1.02	-0.381	-0.153	0.05	-0.63	-0.506
TCTTGTAGATCATCAGGTTAAGAAAGCTGGCCAA	0.398	0.0917	-0.23	0.859	0.451	0.929	0.613	0.0246
ACTAGCAGGCCAAGTTTGGGGCACTCAAACAAAG	0.455	0.443	0.463	-0.0962	-0.356	0.348	-0.409	-0.166
AGAACGAGGGCACTGAGTTGATAGCACGGGTGGC	0.877	1.03	1.64	1.71	1.02	1.19	0.176	2.94
ATCGAAAGGTCGACGAGGTGACTATACACCGTTT	3.13	4.44	4.48	1.17	5.08	3.95	1.27	1.11
CGTCAAAGTTCAAGATAACGTAACAGAAAGCAGC	3.44	5.28	6.09	4.52	4.34	1.72	-0.18	3.57
CAAACTAGGTCACCGGAAGGACAAAGTCCGCATG	4.21	6.38	6.15	1.54	3.82	3.81	2.12	1.38
ATACCAAGGTGATCGAGAGGTCGTTGATACTAAC	1.77	2.91	1.06	0.829	1.71	2.59	0.902	1.98
CGTCCAAGGTCCGAGAGGTCAGTGAATGCCGAGT	3.86	3.1	3.53	1.19	2.4	2.67	1.18	2.95
CATCCAAGGTCAGCAGGTCAGTGAAAGCGACGTG	5.04	6.2	7.09	2.7	6.07	3.89	2.76	2.18
GCGACTGGGGCAAAGCAGGTTACGATAAGGTTGG	1.04	0.351	0.644	-0.265	0.354	2.97	0.0259	-0.24
CCTACTGCGCCACGAAAGGTCATTGATTCAGTGA	4.75	4.62	4	1.51	5.58	3.36	1.47	2.91
TCGAGTAGGTTACGAATGGGGCATTCAGCTTTCT	0.29	0.904	0.405	0.441	0.67	-0.0841	-1.13	-0.811
ATAACGAGGGCACGCTGAGTTGATAGCAGAGTAG	1.27	1.72	2.4	1.64	1.46	2.07	0.209	2.05

Sequence	PBM binding z-score [1]	PBM binding z-score [2]	PBM binding z-score [3]	PBM binding z-score [4]	PBM binding z-score [5]	PBM binding z-score [6]	PBM binding z-score [7]	PBM binding z-score [8]
CATACTGGGCCAAGGTCATTGATCAGTCAAAGCA	3.56	3.85	3.29	1.62	3.31	3.49	2.63	3.71
GGAACGAGGGCACAGTTGATAGCATCTGTCGACG	0.918	1.28	1.61	1.69	0.922	1.08	-0.317	0.774
CCCCGGAGGACAACAGGAGGTCAGAGCTGCCAGA	3.5	3.66	3.24	-0.883	2.21	2.94	1.39	1.77
TCTTGTATATCAACAGGAGGTTAAGAAAGATCGA	0.861	0.722	0.592	0.943	1.25	1.18	0.039	0.491
CCTCGGTGGACAACAGGAGGTCAGAGCTGCCAGA	2.99	2.06	1.73	-0.87	1.64	1.97	0.341	0.396
TCGAGTAGGTTACCAATGGGGGATTCAGCTTTCT	0.472	1.09	0.478	0.789	0.767	0.805	0.162	-0.0448
TAACCTAGGTCATGCGGGCCAGTATAGTGTCGGC	3.44	4.53	4.39	1.15	3.58	3.32	1.23	1.05
TCGAGTAGGTTAGCCGGGGCATTCAGCCAACATA	0.49	0.0604	-0.231	0.227	0.332	1.17	-0.114	-0.000725
CCTCGGAGGACAAAAGGTCAGAGCTGTCCGCTTT	5.18	6.04	5.86	0.812	4.67	3.07	0.53	0.674
CCGACTGGGGTAAGGTTACCATAACGCACAGCCA	1.12	0.907	0.859	-0.0386	1.55	2.36	1.47	0.414
AGAATGAGGTTACCAAAGATTAGGGAAACGCTTG	0.628	1.99	1.59	0.929	2.53	2.69	0.581	0.29
CCGGCTAGGTCATGGTCAGCTAATCTACAGTATG	3.33	4.11	4.99	1.48	3.01	2.99	1.57	0.619
ATCGAAATGTCGAGGTGAGTATAGAGAAAGGGAA	-0.158	0.381	0.595	-0.737	0.198	1.24	0.217	-0.583
TCATATAGGTAAACAGGTGTAAGTCCGTAAGTTA	0.165	0.307	0.308	1.57	0.982	0.356	0.324	0.657
CGAACTAGGTCATTGACAGGACAGTTAATAGTAA	2.42	4.65	4.41	2.52	2.86	2.77	0.893	1.27
CATACAGGGTCAGCTACGCCAGAGTAGGGACGGC	2.9	4.44	4.43	1.69	4.11	2.73	0.834	1.09
GCTGACAGGTGAAACGCAGGTAACTCAGGGTGGC	0.252	0.825	0.362	-0.702	0.505	1.27	-0.547	-0.647
TCTCGGAGGACACTAAGGTCAGAGCTTTCCAGAG	3.82	3.4	3.84	1.33	2.26	3.71	3.11	2.73
CCTTGTTGGTCAGGAGGTCACACACCGGATATGA	4.42	4.76	4.32	0.608	4.89	3.33	2.47	2.17

Sequence	PBM binding z-score [1]	PBM binding z-score [2]	PBM binding z-score [3]	PBM binding z-score [4]	PBM binding z-score [5]	PBM binding z-score [6]	PBM binding z-score [7]	PBM binding z-score [8]
ACTATTAGTTAAGACGAGGGCAACCGATAGGTTG	1.34	0.59	0.902	0.459	0.55	1.85	0.204	0.991
CCTAGTTGGTCGAGGTCACACACGCTATAGGTAC	3.98	4.6	4.42	2.64	5.16	4.16	4.15	4.51
CCTTGTTGGTCAAGGTCACACACGCTATAGGTAC	4.53	4.56	4.95	1.83	4.51	4.31	4.1	3.13
TCGAGTAGGTTAGGGGCATTCTGAATGGCGTCGA	0.656	0.0827	0.00279	0.628	0.386	0.627	-0.0336	0.572
TGTCAAAGTTCAAAGGTAACGTGAGTATCCACAC	4.01	6.45	6.06	4.32	7.77	3.39	-0.326	4.31
AGAATGAGGTTCCCAAAGATCAGGGAAACGCTTG	-0.864	0.141	0.123	-0.649	0.474	0.218	-0.623	-0.39
GCTTGTAGATCAAGGTTAATAAAGACTAAGCTAA	0.0389	0.0476	0.168	-0.167	0.452	1	-0.489	-0.152
CCTCGGAGGCCAGAAGGTCAGAGCTGTCCGCTTT	3.49	3.66	3.12	-0.11	2.05	1.67	0.0524	-0.311
GCTAGTTGGTCAGTAAGAGGTCACACACCGGTCG	4.7	4.94	3.87	0.674	4.5	3.58	2.63	3.38
ACTAACGGGTCAACGAGGTTATAGCACGCGTATA	3.41	5.03	4.5	1.94	5.17	3.81	1.03	3.56
CCTGGGAGGACAGAAGGTCAGAGCTGTCCGCTTT	3.38	3.49	3.63	-0.277	1.92	2.69	0.124	0.289
TCTTGTAGTTCAACAGGAGGTTAAGAAAGATCGA	2.2	4.32	2.05	2.02	2.16	2.17	-0.466	1.11
ATCGAAAGGGCGACGAGGTGAGTATACACCGTTT	1	1.16	1.28	-0.425	0.969	1.99	0.542	0.597
TAGCCTAGGTAATTCAGGGGCCAGTATAGAAAGC	0.306	0.386	-0.0521	-0.687	-0.137	0.54	-0.13	-0.354
CCTACTGGTCCACGAAAGGTCATTGATTCAGTGA	4.62	4.79	4.43	1.26	5.49	3.52	1.6	3.62
TCATATAGGTAAAAGATGAAAGTCGGTGTGGTAA	-0.433	0.301	0.223	1.73	0.923	0.0309	0.103	-0.0575
CGTCAAAGTTCGAGGTAACGTAACAGAAAGCAGC	1.46	1.92	2.31	2.39	1.64	2.1	0.898	1.2
ATCTCTAGGTAAAGAAAGTTCAGTGAATGCAAAT	2.33	1.43	1.59	0.781	0.876	1.22	0.318	1.71
TCCAGCAGGCCAGAGGGTCACTCAAGAGGTACGG	2.93	2.61	1.71	0.301	2.29	1.7	-0.473	0.227
